aSyn UTR act – Activators via SNCA 5'UTR binding, MLPCN; alpha-synuclein 5'UTR reporter, activators screen; activity score, % (tested at 7.5 µM), hits read low; 7.1% of 300,000 active; in the data active = activity score below about -60%
A number is an active result; n = inactive. The list is a sample of the results.

SMILES | aSyn UTR act
Cc1cc(=O)[nH]c(N/N=C/c2ccc(-c3ccc(F)cc3)o2)n1 | -70
COC(=O)c1ccc(COc2ccc(C)c(C)c2)o1 | -198
O=C(NC(c1ccc(Cl)cc1)c1cc(Cl)c2cccnc2c1O)c1cccnc1 (stereo unspecified) | n
CNc1oc(/C=C/c2cccc(OC)c2)nc1C#N | -180
COc1ccc2nc(NC(=O)CSc3cn[nH]n3)sc2c1 | -67.6
Cc1ccc2nc(N3C(=O)C(O)=C(C(=O)c4cc5ccccc5o4)C3c3cccs3)sc2c1 (stereo unspecified) | -85
COc1ccccc1/C=C\C=N\NC(=O)c1ccco1 | -97.9
Cc1ccc(NC(=O)c2ccccc2)cc1OC(=O)c1ccccc1 | -109
N#C/C(=N\Nc1ccc(Br)cc1)C(=N)N1CCOCC1 | -122.7
COc1ccc(/C=C2\CCCC(C(=O)C(F)(F)F)=C2O)cc1 | -67
CCc1ccc(/C=C2\SC(=S)N(CCC(=O)NC3=NCCS3)C2=O)cc1 | n
COC(=O)c1cc(C(=O)Nc2nc3ccccc3[nH]2)cc([N+](=O)[O-])c1 | -161.6
CCOC(=O)c1ccc2ncc(-c3ccccc3)nc2c1 | -160.0
CCOC(=O)C(=Cc1ccc(Br)cc1)C(=O)OCC | -121
O=C1/C(=C\c2cccs2)Sc2ccc3ccccc3c21 | -165
O=[N+]([O-])c1cc(Cl)ccc1-c1nc(-c2ccncc2)no1 | -143
CN(C)S(=O)(=O)c1cccc(NC(=O)COC(=O)c2cc3ccccc3oc2=O)c1 | -105
COc1ccc(-c2nc3c(n2O)CCc2c-3no[n+]2[O-])cc1 | -131
CSc1ccccc1C(=O)Nc1ncc(C)s1 | -63
COc1cccc2sc(Nc3nnc(-c4ccccc4Cl)o3)nc12 | n
CC(C)c1cc(C(F)(F)F)n2nc(C(=O)Nc3ccc4c(c3)OCO4)cc2n1 | -83.1
Cc1cccc(OCC(=O)Nc2ccc3c(c2)nc2n3CCOC2)c1 | -69
Cc1[nH]n(C2=NCCS2)c(=O)c1N=Nc1cccc(C(F)(F)F)c1 | n
Cc1csc(NC(=O)CSc2ncc(-c3ccccc3)[nH]2)n1 | -96.9
Cc1nc(SCC(=O)Nc2nc3ccccc3s2)c(C#N)c(C)c1C | n
SMILES | aSyn UTR act
CC(C)(C)n1ncc2c(=O)n(CC(=O)NCc3ccco3)cnc21 | -93
CC(=O)c1ccc(NC(=O)c2cc3nc4c(c(C(F)(F)F)n3n2)CCCC4)cc1 | -75
Cn1nccc1C(=O)Nc1sc2c(c1C#N)CCCC2 | -100.3
Cc1cc2nc3ccc(=[N+](C)C)cc-3sc2cc1N | n
CCC(=O)c1ccc(OCC(O)Cn2nnc3ccccc32)cc1 (stereo unspecified) | -74
CCN(CC)c1ccc(NC(=O)c2cnn(CC)c2)cc1 | -94.8
Cc1ccc(C(=O)N/C(=C\c2ccc(-c3ccc(Cl)cc3)o2)C(=O)NCCCN(C)C)cc1 | n
COC(=O)c1ccccc1NC1=C/C(=N\S(=O)(=O)c2cccs2)c2ccccc2C1=O | -90.6
Cc1cc(-c2ccccc2)n(-c2ccccc2)n1 | -84
COc1ccc(NC(=O)c2cc3ccccc3cc2O)cc1 | -119
CCOC(=O)N/N=C\C=C\c1ccc2c(c1)OCO2 | -121
CC1CCCCC1NC(=O)Cn1nnc2ccccc2c1=O (stereo unspecified) | n
COc1ccc(/C=C/C(=O)Nc2cc(C)nn2-c2nc3ccccc3[nH]2)cc1 | -84.9
CCOCCn1c(COc2ccc(C)cc2)nc2ccccc21 | -118
COc1cccc(C(=O)/C=C/Nc2cccc(O)c2)c1 | -87
Cc1csc2ncc(C(=O)Nc3ccc4c(c3)OCCO4)c(=O)n12 | -169
O=[N+]([O-])c1ccccc1/C=N/NC1=NCCCCC1 | -173.0
[O-][n+]1onc2c1CCc1c-2nn(-c2ccccc2Cl)[n+]1[O-] | -155
CC1(C)CC(=O)c2sc(NC(=O)c3ccccc3)nc2C1 | -78.4
COc1ccc(-n2cc(-c3ccc(Br)cc3)[nH]c2=S)cc1 | -138
COc1ccc(/C=C/C(=O)Nc2cc(C(F)(F)F)ccc2Cl)cc1 | -62
COc1ccc(/C=C2\SC(=O)N(CCNC(=O)C3CCN(S(=O)(=O)c4cccs4)CC3)C2=O)cc1 | -112.8
CCc1ccc2[nH]c(=O)c(CN(Cc3nnnn3C3CCCC3)C3CCCCC3)cc2c1 | -69.7
COc1cccc(C(=O)N/N=C/C(Br)=C/c2ccccc2)c1 | -135.5
Cc1ccccc1OCC(=O)Nc1cccc(C(=O)O)c1 | n
SMILES | aSyn UTR act
CN(C)c1ccc(-c2nnc(SCC3CCCO3)n2C)cc1 (stereo unspecified) | -89
Cc1ccc2nc(Cl)c(-c3ccccc3)cc2c1 | n
O=C(Nc1ccccn1)c1ccc(C(=O)c2ccccc2)cc1 | -107.8
CC(=O)c1c(C)nc(-c2ccc(Cl)cc2)nc1N | -239.2
O=C(CCCCl)Nc1nc(-c2ccc3c(c2)OCCO3)cs1 | -117
CS(=O)(=O)n1nc(-c2ccc(Cl)cc2)nc1SCc1ccccc1 | -112
CCOc1ccccc1N/C=C(\C#N)c1nc2ccccc2n1C | -76
CCn1cc([N+](=O)[O-])c(C(=O)Nc2nc3ccc(OC)cc3s2)n1 | -83.9
COC(=O)c1sc2nc3c(cc2c1N)C(=O)CC(C)(C)C3 | -69
COc1cccc(C2=N/C(=C\N(C)C)C(=O)O2)c1 | -133.0
COc1ccc(/C=N/NC(=O)c2cccnc2)cc1COc1ccc(NC(C)=O)cc1 | -84
Cc1nnc(N/N=C/c2cccc(OCc3ccc(Cl)c(Cl)c3)c2)n1N | -83
CCc1ccc2nc(N3CCN(C(=O)C(C)(C)C)CC3)sc2c1 | -98
COc1cc(/C=N/NC(=O)c2cc(-c3ccccc3)sc2N)cc(OC)c1OC | -70.0
COCCCNC(=S)Nc1ccc2c(c1)OCCO2 | -116
COc1ccc(O)c(/C=N/NC(=O)c2ccc(OCc3cccc(Br)c3)cc2)c1 | n
Cc1ccc(NC(=O)c2cnccn2)c(Br)c1 | -87
O=C(CCCN1C(=O)/C(=C/c2ccccc2Cl)SC1=S)NNC(=O)c1ccccc1 | n
C(=N\N=C\c1cccs1)/c1cccs1 | -178
Cc1ccc(NC(=S)Nc2nc(CC(=O)Nc3ccccc3)cs2)cc1 | -118.8
COCCSc1nnc(NC(=O)c2ccco2)s1 | -81
O=C(Nc1ccc(NC(=O)c2ccc([N+](=O)[O-])o2)cc1Cl)c1ccco1 | -173.4
COc1ccc(/C=C2\SC(=O)N(CCC(=O)N(C)C3CCS(=O)(=O)C3)C2=O)cc1 (stereo unspecified) | -84
O=C(C1=NN[C@@H]2C(=O)N(c3cccc(F)c3)C(=O)[C@H]12)c1ccc2ccccc2n1 | -79
Cc1cc(C)n(-c2ccc(C(=O)Nc3ccc4c(c3)OCO4)cc2)n1 | -172.6
SMILES | aSyn UTR act
Cc1cc(-c2ccc(C(C)C)c(S(=O)(=O)N3CCN(c4ccccc4)CC3)c2)on1 | n
C/C(=N\N=C\c1ccc(N(C)C)cc1)c1cccc([N+](=O)[O-])c1 | -68.2
O=C(Nc1cccc2nsnc12)c1ccc(-c2ccc(Br)cc2)o1 | -157
O=C(/C=C/c1cccc(F)c1)N1CCc2ccccc21 | -111
COc1cc(C)c(C(=O)CC(=O)c2c(C)cc(OC)cc2C)c(C)c1 | n
c1cncc(CNc2cccc(-c3nc4ccccc4[nH]3)c2)c1 | -145
CCOC(=O)c1ccccc1NC(=O)CSc1nc2ccccc2o1 | -88
Cc1cccc(NC(=O)Nc2ccc(F)cc2)n1 | -91
Cc1ccc(C(=O)OCC(=O)c2c[nH]c3ccccc23)cc1NC(=O)c1ccco1 | -70
